Bioassay records as filed in PubChem.
Most compounds without a hit are left out; they make up all but 7.3% or so of the library.
ELG1 genotoxic: qHTS screen for small molecules that induce genotoxicity in human embryonic kidney (HEK293T) cells expressing luciferase-tagged ELG1; HEK293T ELG1-luciferase reporter, luminescence, 16 h; Potency, µM (doses to about 46 µM), for the others: top-dose activity change, positive = activation, actives largely listed as activators; 1.3% of 330,000 active; note: % of control where 0% means no effect; nearly all actives have a fitted effect of over 60% in size
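Screening used a luciferase reporter fused to human ELG1 in HEK293T cells. Luminescence was read on a CCD plate imager after 16 hr exposure and 30 min ONE-Glo incubation.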
Rab9 promoter act: qHTS Assay for Rab9 Promoter Activators; Potency, µM (top dose mostly 9.22 µM), for inactives: top-dose activation, negative = inhibition, usual class: activators; AID 485297, 2010; Huh7 Rab9 promoter-luciferase reporter, luminescence, 24 h; 2.8% of 320,000 active; note: % of control where 0% means no effect; nearly all actives have a fitted effect of over 60% in size
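Huh7 cells stably carrying Rab9 promoter–luciferase reporter, plated 1500 cells/well, compound added after 2 h and incubated 24 h at 37 °C; luciferase luminescence then read after 10 min with detection reagent.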
NPC1 promoter act: qHTS Assay for NPC1 Promoter Activators; Huh7 NPC1 promoter luciferase reporter, 24 h; Potency, µM (titrated, usually from 9.22 µM), inactives show top-dose activation, usual class: activators; 2.4% of 320,000 active; note: % of control where 0% means no effect; nearly all actives have a fitted effect of over 60% in size
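Huh7 reporter cells (NPC1 promoter driving luciferase) are dosed with compound for 24 h at 37 °C, 5% CO2; luciferase detection reagent is then added and luminescence measured after 10 min at ambient temperature.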
FLuc counter: qHTS profiling assay for firefly luciferase inhibitor/activator using purifed enzyme and Km concentrations of substrates (counterscreen for miR-21 project) | Luciferin 4-monooxygenase (Photinus pyralis), P08659 | purified FLuc, Km substrates, luminescence inhibition | Potency, µM (top dose mostly 57.5 µM), inactives show at the highest dose activity change, negative = inhibition, hits mostly inhibitors | 6.9% of 360,000 active;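 note: plate controls were vehicle for no effect and reference inhibitor for full effect; nearly all actives have a fitted effect of over 55% in size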
Target sequence (P08659 whole entry, looked up): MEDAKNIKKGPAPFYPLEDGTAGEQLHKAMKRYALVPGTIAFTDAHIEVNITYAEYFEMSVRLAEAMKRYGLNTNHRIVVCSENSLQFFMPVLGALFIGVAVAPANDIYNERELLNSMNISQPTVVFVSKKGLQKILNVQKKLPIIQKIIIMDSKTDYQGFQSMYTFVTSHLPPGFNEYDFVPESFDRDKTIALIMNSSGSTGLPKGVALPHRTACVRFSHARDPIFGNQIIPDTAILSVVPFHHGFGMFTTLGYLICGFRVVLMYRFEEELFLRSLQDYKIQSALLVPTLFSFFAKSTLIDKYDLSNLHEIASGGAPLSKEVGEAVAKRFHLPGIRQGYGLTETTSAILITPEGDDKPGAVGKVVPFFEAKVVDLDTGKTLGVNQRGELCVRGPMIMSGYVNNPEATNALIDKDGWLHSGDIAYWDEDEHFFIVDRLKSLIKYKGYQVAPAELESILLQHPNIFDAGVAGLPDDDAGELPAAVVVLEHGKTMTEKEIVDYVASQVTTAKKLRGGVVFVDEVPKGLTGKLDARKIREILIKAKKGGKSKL
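Biochemical qHTS of compounds, final roughly 60 µM downward over six points, against 10 nM purified firefly luciferase using Km concentrations of substrates (10 uM D-luciferin, 10 uM ATP) in Tris acetate pH 7.5 buffer; luminescence output.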
p53 reactivator: qHTS assay for re-activators of p53 using a Luc reporter; H1299 p53-A138V BP100-luciferase reporter, luminescence, 24 h; Potency, µM (top dose mostly 92.2 µM), for inactives: top-dose activity change, positive = activation, most hits filed as activators; 0.063% of 320,000 active; note: % of control where 0% means no effect; nearly all actives have a fitted effect of over 45% in size
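H1299 (p53-null), stable ts p53-A138V + BP100-Luc; 1000 cells/well, Opti-MEM/10% FBS; cpd 4 pt, 1:5; 24 h, 37 deg C, 5% CO2; detection reagent 10 min RT; luminescence.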
SMN2 splice up: qHTS Assay for Enhancers of SMN2 Splice Variant Expression. AID 1458, 2008. HEK293 SMN2-luciferase splicing reporter, luminescence, 30-36 h. 2.8% of 210,000 active. Potency, µM (top dose mostly 46.1 µM), for the others: at the highest dose activity change, positive = activation, hits mostly activators; note: % of control where 0% means no effect; nearly all actives have a fitted effect of over 55% in size
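HEK293 cells carry an SMN2 […]–luciferase reporter in which exon 7 inclusion puts luciferase in frame. Cells were plated 10-12 h before compound addition, then incubated 30-36 h at 37C. ONE-Glo luminescence was read; sodium butyrate at 4.5 mM final served as control.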
Numbers without * were called inactive; [ ] = remark or other dose. Calls come from the whole dose curve; as a rule, active = well fitted curve in the direction sought with a large enough effect; inconclusive = small, poorly fitted or top-dose-only effect, or another doubt; inactive = no such curve, though single readings can be large; an effect the other way counts as inactive or inconclusive. Potency is the fitted concentration of half-maximal effect.

For C/C(=N/NC(=O)c1ccccn1)c1ccc(O)cc1 the results were ELG1 genotoxic 16µM*, Rab9 promoter act 2.8µM*, NPC1 promoter act 3.5µM*, FLuc counter 24µM* and p53 reactivator 11%.
Screening COc1ccc(-c2nc3ccc(N4CCN(C)CC4)cc3c(=O)[nH]2)cc1 returned ELG1 genotoxic inconclusive, Rab9 promoter act 28%, NPC1 promoter act 22%, FLuc counter 15µM*, p53 reactivator 2% and SMN2 splice up 49%.
Screening CCCCN(CC)CCNC(=O)c1c(C)oc2ncnc(N3CCOCC3)c12 returned FLuc counter -4%.
Screening CCOc1c2ccc(C(=O)N[C@H](C)C3CCCCC3)cc2nn1CCOC returned ELG1 genotoxic -1%, Rab9 promoter act 3%, NPC1 promoter act -3%, FLuc counter 2%, p53 reactivator -2% and SMN2 splice up 12%.
For CCCCCCN(C(=O)CCCCCN1C(=O)NC(C2CCCCC2)C(C(=O)OCc2ccccc2)=C1C)C(C(=O)NCCCC)c1ccc(OCC(=O)OC)c(C(=O)OC)c1 (stereo not drawn) the results were SMN2 splice up -20%.
Cc1ccccc1C(=O)O/N=C(\N)c1ccc([N+](=O)[O-])cc1 was read as ELG1 genotoxic inconclusive, Rab9 promoter act inconclusive, NPC1 promoter act inconclusive, FLuc counter 19µM* and p53 reactivator inconclusive.
Cc1ccc(S(=O)(=O)N2CCCC(C(=O)NC3=NCCS3)C2)cc1 (stereo not drawn) was read as ELG1 genotoxic 1%, Rab9 promoter act -5%, NPC1 promoter act -3%, FLuc counter 0%, p53 reactivator -2% and SMN2 splice up -17%.
For Oc1cc(NCc2cccnc2)ccc1-c1nc2ccccc2o1 the results were ELG1 genotoxic inconclusive, Rab9 promoter act inconclusive, NPC1 promoter act 1.4µM*, FLuc counter 7.6µM*, p53 reactivator inconclusive and SMN2 splice up 11µM*.
Screening CC(Oc1ccccc1)C(=O)Nc1cccc(-c2cn3cccnc3n2)c1 (stereo not drawn) returned FLuc counter -13%.
COc1cccc(C(=O)NC(=O)Nc2cc(C)on2)c1 was read as ELG1 genotoxic inconclusive, Rab9 promoter act 1.6µM*, NPC1 promoter act inconclusive, FLuc counter inconclusive, p53 reactivator 6% and SMN2 splice up 11µM*.
`COc1ccc2nc(Nc3ccccc3)sc2c1` gave ELG1 genotoxic 22%, Rab9 promoter act 1.6µM*, NPC1 promoter act 3.5µM*, FLuc counter 1.5µM*, p53 reactivator 29% and SMN2 splice up 11µM*.
CCCCCn1c(=N)c(S(=O)(=O)c2ccccc2)cc2c(=O)n3cccc(C)c3nc21 was read as FLuc counter 1% and SMN2 splice up -6%.
For COCCNC(=O)c1ccc(CSc2nc3ccccc3s2)cc1 the results were ELG1 genotoxic 14%, Rab9 promoter act inconclusive, NPC1 promoter act inconclusive, FLuc counter inconclusive and p53 reactivator -6%.
Cc1cc(NC(=O)Nc2ccc(C)c(C)c2)no1 was read as ELG1 genotoxic inconclusive, Rab9 promoter act inconclusive, NPC1 promoter act 21%, FLuc counter 13µM* and p53 reactivator 5%.
`O=C(CCC1CCCCC1)Nc1ccccc1O` gave ELG1 genotoxic 10µM*, Rab9 promoter act inconclusive, NPC1 promoter act inconclusive, FLuc counter 21µM*, p53 reactivator inconclusive and SMN2 splice up inconclusive.
CC(C)(C)OC(=O)N1CCC(c2c(C(=O)N3CCN(c4ccccn4)CC3)cnn2-c2ccccc2Cl)CC1 was read as FLuc counter -2%.
`Cc1c(C(=O)Nc2ccccc2)csc1-c1ccccc1` gave ELG1 genotoxic 3.7µM*, Rab9 promoter act 0.71µM*, NPC1 promoter act 1.1µM*, FLuc counter 0.21µM*, p53 reactivator inconclusive and SMN2 splice up 13µM*.
`CCc1cnc2c(c1SCC(=O)NCc1ccc(F)cc1)c(=O)n(C)c(=O)n2C` gave FLuc counter -7%.
Screening Cc1cc(C)n(-c2nc(-c3ccccc3)cs2)n1 returned ELG1 genotoxic 18µM*, Rab9 promoter act inconclusive, NPC1 promoter act 26%, FLuc counter 9.5µM*, p53 reactivator inconclusive and SMN2 splice up 23%.
Screening Cc1cc2n(n1)C(c1ccccc1)Nc1ccccc1-2 (stereo not drawn) returned ELG1 genotoxic 7%, Rab9 promoter act -6%, NPC1 promoter act 2%, FLuc counter 4%, p53 reactivator -5% and SMN2 splice up -25%.
For O=C(c1cc2ccccc2oc1=O)N1CCN(c2ncccn2)CC1 the results were ELG1 genotoxic 18µM*, Rab9 promoter act inconclusive, NPC1 promoter act 19%, FLuc counter 21µM*, p53 reactivator inconclusive and SMN2 splice up 2%.
O=C(Nc1ccc2nccnc2c1)Nc1ccccc1Cl was read as ELG1 genotoxic -2%, Rab9 promoter act inconclusive, NPC1 promoter act inconclusive, FLuc counter inconclusive and p53 reactivator 12%.
`O=C1/C(=C/C=C/c2ccco2)SC(=S)N1c1ccc(O)cc1` gave ELG1 genotoxic 8%, Rab9 promoter act 6%, NPC1 promoter act 5%, FLuc counter 21µM* and p53 reactivator 17%.
Screening O=C(Nc1nc2c(s1)C(=O)CCC2)c1ccccc1 returned ELG1 genotoxic inconclusive, Rab9 promoter act 0.71µM*, NPC1 promoter act 1.1µM*, FLuc counter 2.7µM* and SMN2 splice up 1.6µM*.
Screening Cc1oc2c(cc(NS(=O)(=O)c3ccc(Br)cc3)c3ccccc32)c1C(=O)OCc1ccccc1 returned FLuc counter -20% and SMN2 splice up -10%.
`Cc1ccccc1NC(=O)c1csc2c1CCCC2` gave ELG1 genotoxic 26µM*, Rab9 promoter act 29%, NPC1 promoter act inconclusive, FLuc counter 19µM*, p53 reactivator 8% and SMN2 splice up inconclusive.
CCC(=O)N1CCc2cc(Br)cc(S(=O)(=O)N3CCC(C(=O)Nc4ccccc4CC)CC3)c21 was read as FLuc counter 3% and SMN2 splice up 17%.
`CC(C)c1ccc(C(=O)Nc2cccnc2)cc1` gave ELG1 genotoxic 5.2µM*, Rab9 promoter act inconclusive, NPC1 promoter act 1.6µM*, FLuc counter 3.4µM* and p53 reactivator inconclusive.
